Bioassay records (PubChem)
Tcruzi prolif = inhibitors of T. cruzi proliferation; T. cruzi beta-gal in NIH3T3, GalScreen luminescence, 90 h; AID 624255; inhibition, % at 8.34 µM; actives 5.9% (n = 77,000);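 active = mean inhibition above about 93%, with at least 55% of replicates each passing it, limit read from the data, passing the limit was not always enough; inconclusive = only one of those two conditions holds; inactive = neither condition holds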
Pf Dd2 growth = inhibitors of Plasmodium falciparum Dd2 growth. P. falciparum Dd2 growth, SYBR Green, 72 h; hits give low values. actives 2.3% (n = 94,000). activity change, % at 10 µM; in the data active = activity change below about -80%; inconclusive = no clear call, values can overlap the other calls
C diff growth = inhibitors of Clostridium difficile growth | Clostridium difficile clinical isolate growth, OD600, 24 h; hits give low values | growth activity, negative = inhibition, % at 16 µg/mL (by protocol) | actives 0.25% (n = 86,000);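 active = mean growth activity at or below -80% and every replicate also at or below -80%; inconclusive = mean at or below -80% but some replicate above -80%; inactive = mean growth activity above -80%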;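 note: 0% = DMSO wells and -100% = levofloxacin 16 µg/mL wells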
An asterisk follows results filed as active; ! = not confirmed by another sample. This is a sample that favours compounds with a hit; in the whole collection about 6.7% have one here.

O=C(C1CCCC1)N1CC(=O)N2[C@H](C1)[C@@H](c1ccc(C#CCc3ccccc3)cc1)[C@@H]2CO was read as Pf Dd2 growth -89* and C diff growth -11.
For O=C(C[C@@H]1CC[C@H]2[C@@H](COC[C@H](O)CN2CCC(F)(F)F)O1)NCc1ccc(Oc2ccccc2)cc1 the results were Tcruzi prolif 53 and C diff growth 76.
CCCN1C[C@H](C)[C@H](OC)CN(C)C(=O)c2cc(NC(=O)Nc3cccc(OC)c3)ccc2OC[C@H]1C was read as Tcruzi prolif 39.
For O=C(C[C@@H]1CC[C@@H]2[C@H](COC[C@H](O)CN2CC2CCCC2)O1)NCc1ccc(Cl)cc1 the results were Pf Dd2 growth -68 and C diff growth -7.
For C[C@H]1CN([C@@H](C)CO)C(=O)Cc2cc(NC(=O)CCCCCC(=O)Nc3ccccc3N)ccc2O[C@@H]1CN(C)Cc1ccc2c(c1)OCO2 the results were Tcruzi prolif 27, Pf Dd2 growth -40 and C diff growth -5.
`O=C(C[C@@H]1CC[C@@H]2[C@H](COC[C@H](O)CN2C(=O)Nc2cc(Cl)cc(Cl)c2)O1)N1CCOCC1` gave Tcruzi prolif -25 and C diff growth -101*!.
CC(C)C#Cc1ccc2c(c1)O[C@H](CN(C)Cc1ccncc1)[C@@H](C)CN([C@@H](C)CO)S2(=O)=O was read as Tcruzi prolif 117*, Pf Dd2 growth -65 and C diff growth 7.
For C[C@@H]1CN([C@H](C)CO)C(=O)c2cc(NS(=O)(=O)c3ccccc3)ccc2O[C@@H](C)CCCCO[C@@H]1CN(C)S(=O)(=O)c1cccs1 the results were Tcruzi prolif 31, Pf Dd2 growth -54 and C diff growth -3.
COc1ccc2c3c(n(C)c2c1)[C@H](CO)N(Cc1ccc2c(c1)OCO2)CC31CN(C(=O)c2ccc3c(c2)OCO3)C1 was read as Pf Dd2 growth -88* and C diff growth 4.
COc1cccc(NC(=O)N2[C@@H](CO)[C@@H](c3ccccc3)[C@@H]2CNCC(C)C)c1 was read as Tcruzi prolif 70, Pf Dd2 growth -81* and C diff growth -4.
For O=S(=O)(c1ccc(F)cc1)N1C[C@@H]2[C@H](c3ccccc31)[C@@H](CO)N2Cc1ccc2c(c1)OCO2 the results were Tcruzi prolif 77, Pf Dd2 growth -27 and C diff growth 4.
COc1ccc(NC(=O)N2CCC3(CC2)CN(C(=O)C2CCC2)[C@@H](CO)c2c3c3ccc(OC)cc3n2C)cc1 was read as Pf Dd2 growth -93* and C diff growth -4.
`CCC(=O)Nc1ccc2c(c1)C(=O)N(C)C[C@H](OC)[C@H](C)CN(C(=O)c1ccncc1)[C@H](C)CO2` gave Tcruzi prolif 13 and Pf Dd2 growth -35.
For COc1ccc(CN(C)C[C@@H]2OCCCC[C@@H](C)Oc3ccc(NC(=O)NC4CCCCC4)cc3C(=O)N([C@@H](C)CO)C[C@H]2C)cc1 the results were Tcruzi prolif 37, Pf Dd2 growth -32 and C diff growth 3.
Screening CO[C@H]1CN(C)C(=O)c2ccc(NS(=O)(=O)c3cn(C)cn3)cc2OC[C@@H](C)NC[C@H]1C returned Pf Dd2 growth 36 and C diff growth -1.
`C[C@@H]1CCCCO[C@@H](CN(C)S(=O)(=O)c2ccc(Cl)cc2)[C@@H](C)CN([C@H](C)CO)C(=O)c2cc(NS(C)(=O)=O)ccc2O1` gave Tcruzi prolif -34, Pf Dd2 growth -41 and C diff growth 4.
For C[C@H](CO)N1C[C@H](C)[C@H](CN(C)Cc2ccc(Oc3ccccc3)cc2)Oc2c(NS(C)(=O)=O)cccc2C1=O the results were Pf Dd2 growth -30 and C diff growth -3.
Screening COc1ccc(NC(=O)Nc2ccc3c(c2)C(=O)N([C@@H](C)CO)C[C@@H](C)[C@H](CN(C)C(=O)NC2CCCCC2)OCCCC[C@@H](C)O3)cc1 returned Tcruzi prolif 61, Pf Dd2 growth -8 and C diff growth -4.
For COc1ccc(S(=O)(=O)Nc2ccc3c(c2)C(=O)N([C@@H](C)CO)C[C@@H](C)[C@@H](CN(C)Cc2ccc(Cl)c(Cl)c2)OCCCC[C@@H](C)O3)cc1 the results were Pf Dd2 growth -68 and C diff growth 52.
`COc1ccc(S(=O)(=O)Nc2ccc3c(c2)C(=O)N([C@H](C)CO)C[C@H](C)[C@@H](CN(C)S(=O)(=O)c2ccc(OC)cc2)OCCCC[C@@H](C)O3)cc1` gave Tcruzi prolif 53, Pf Dd2 growth -20 and C diff growth -5.
Screening C[C@@H]1CN([C@H](C)CO)C(=O)c2cccc(NC(=O)CCCCCC(=O)Nc3ccccc3N)c2O[C@H]1CN(C)Cc1ccc2c(c1)OCO2 returned Pf Dd2 growth -90* and C diff growth -1.
Screening CCCc1cn([C@@H]2C[C@@H]3O[C@H](CO)CC[C@@H]3O[C@@H]2CCc2ccc(-c3cccc(OC)c3)cc2)nn1 returned Pf Dd2 growth -87* and C diff growth -16.
`C[C@@H]1CCCCO[C@H](CN(C)S(=O)(=O)c2cccs2)[C@@H](C)CN([C@@H](C)CO)C(=O)c2cc(NS(=O)(=O)c3cccs3)ccc2O1` gave Pf Dd2 growth -66 and C diff growth 4.
Screening COCCNC(=O)C[C@H]1CC[C@H]2[C@@H](COc3ccc(NC(=O)Nc4ccccc4)cc3C(=O)N2C)O1 returned Tcruzi prolif 35, Pf Dd2 growth 6 and C diff growth -10.
C[C@@H]1CCCCO[C@H](CN(C)C(=O)Cc2ccccc2)[C@@H](C)CN([C@@H](C)CO)C(=O)c2cc(NC(=O)Nc3ccc(C(F)(F)F)cc3)ccc2O1 was read as Tcruzi prolif 69, Pf Dd2 growth -87* and C diff growth -4.
C[C@H]1CN([C@@H](C)CO)C(=O)c2cc(NC(=O)CCC(F)(F)F)ccc2O[C@H]1CN(C)CC1CCCCC1 was read as Tcruzi prolif 34, Pf Dd2 growth -4 and C diff growth 6.
For COCC(=O)N1CCC2(CC1)CN(Cc1cccc(F)c1)[C@@H](CO)c1c2c2ccc(OC)cc2n1C the results were Pf Dd2 growth -50 and C diff growth 7.
`C[C@@H]1CN([C@@H](C)CO)C(=O)c2cccc(NC(=O)c3ccncc3)c2O[C@@H]1CN(C)Cc1ccc2c(c1)OCO2` gave Tcruzi prolif 68, Pf Dd2 growth -5 and C diff growth 1.
For N#C[C@@H]1[C@@H](c2ccc(C#Cc3cccnc3)cc2)[C@@H](CO)N1C(=O)C1CCC1 the results were Tcruzi prolif 60, Pf Dd2 growth 2 and C diff growth 4.
`O=C(C[C@H]1CC[C@@H]2[C@H](COC[C@H](O)CN2C(=O)Nc2cc(Cl)cc(Cl)c2)O1)N1CCOCC1` gave Tcruzi prolif 10 and C diff growth -92*!.
Cc1noc(C)c1S(=O)(=O)Nc1ccc2c(c1)C(=O)N([C@@H](C)CO)C[C@H](C)[C@H](CN(C)Cc1ccccc1)OCCCC[C@@H](C)O2 was read as Pf Dd2 growth -59 and C diff growth 5.
For C[C@H](NC(=O)[C@@H]1[C@@H](CO)[C@@H]2Cn3c(cccc3=O)[C@@H]2N1C(=O)C1CC1)c1ccccc1 the results were Tcruzi prolif -13, Pf Dd2 growth 19 and C diff growth 4.
For COc1cccc(S(=O)(=O)N(C)C[C@@H]2Oc3ncc(C#Cc4ccc(OC)c(OC)c4)cc3C(=O)N([C@H](C)CO)C[C@@H]2C)c1 the results were Tcruzi prolif 60, Pf Dd2 growth -92* and C diff growth 4.
